The values that follow come from PubChem BioAssay (NCI).

The structures appear in SMILES notation. Compounds without any hit were thinned out: in the full panel of roughly 83,000, 20% have a hit.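 Method: cells in 96-well plates; compound added at one concentration; 48 h incubation; percent growth measured; values under 10 scored active.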 A number with no mark means an inactive call. The source made the active and inactive calls.

The test system of the experiment is MDA-MB-468 breast. Put plainly: NCI-60 one-dose screen, 48 h (100 = growth as untreated, 0 = no growth, -100 = all killed). The note with it: 10 µM unless noted.
Regarding `Cc1ccc(C2=NN3C(C2)c2cc(Br)ccc2OC32CCN(Cc3ccccc3)CC2)o1` (stereo not given), the growth was 105%.

`COc1ccc(N2CCN(CC(=O)N3CCN(c4nnc(-c5ccc(Cl)cc5)c(-c5ccc(Cl)cc5)n4)CC3)CC2)cc1`: the growth is 78.6%.

Regarding `COc1ccc2nc3ccccc3c(NCCNCCO)c2c1`, the growth was -72.9% (active).

As to `CCCC(=O)NC(c1cccnc1)c1ccc2c(C)ccnc2c1O` (stereo not given), the growth was -2% (active).

Take `COc1ccc(/C(C)=C(\c2ccc(OCCN3CCCCCC3)cc2)c2ccc(OC(=O)c3ccccc3)cc2)cc1`: the growth was 61.3%.

As for `COc1cccc(N2CCN(CC(=O)N3CCN(c4nnc(-c5ccc(Cl)cc5)c(-c5ccc(Cl)cc5)n4)CC3)CC2)c1`, the growth was 76.5%.

Regarding `COc1c(O)cc2oc3cc(O[C@@H]4OC(C)[C@@H](O)[C@H](O)C4O)c(CC=C(C)C)c(O)c3c(=O)c2c1CC=C(C)C` (stereo not given in full), the growth is 82.5%.

`CC1(C)CCC[C@]23C(=O)O[C@](O)(C(=O)C4=C[C@@](C)(/C=C/CCCc5ccc6ccc7cccc8ccc5c6c78)CC[C@@]42O)[C@@H]13`: the growth was -70% (active).

Consider `Fc1cc(F)cc(NNC(=S)c2ccccc2)c1`, for which the growth is 43.5%.

Regarding `COC1C[C@H](O[C@@H]2C[C@H](O[C@@H]3C[C@H](O[C@@H]4C(=O)c5c(cc6cc(O[C@H]7C[C@@H](O[C@H]8C[C@@H](O)[C@H](O)C(C)O8)[C@H](O)C(C)O7)c(C)c(O)c6c5O)C[C@H]4C(OC)C(=O)[C@@H](O)[C@@H](C)O)OC(C)[C@H]3O)OC(C)[C@@H]2O)OC(C)[C@@H]1O` (stereo not given in full), the growth was -55% (active).

`CS(=O)(=O)Nc1cc(-c2ccc3ncnc(Nc4ccc(F)c(Cl)c4)c3c2)ccc1Cl`: the growth is -32% (active).

On to `CCOC(=O)C(C#N)C1CCCCC1` (stereo not given), for which the growth was 124%.

On to `CN1C(=O)C2(SCC(C(=O)NCC(=O)OC(C)(C)C)N2C(=O)C2CCCCC2)c2ccccc21` (stereo not given), for which the growth was 104%.

Turning to `COc1ccccc1-[n+]1cc(-c2ccc(-c3ccccc3)cc2)n2c1CCCCC2`, the growth was -23.5% (active).

On to `CNC(=O)c1cccc(Cn2nc(C)c(NC(=O)c3ccc(COc4ccc(C(F)(F)F)cc4C)cc3)c2C)n1`, for which the growth was 3.58% (active).

Take `CCCCc1n(Cc2ccc3ccccc3c2)c2ccccc2[n+]1Cc1ccc2ccccc2c1`: the growth was -78.1% (active).

Regarding `COc1ccc(/C=C(/C(=O)N2CCCC2)c2cc(OC)c(OC)c(OC)c2)cc1`, the growth was 11.6%.

Turning to `N=c1c2c(=N)n3c(nc2nc2n1-c1ccccc1Sc1ccccc1-2)sc1cc(Cl)ccc13`, the growth is -11.8% (active).

In the case of `O=C1C=Cc2ncccc2C1=O`, the growth was 64.5%.

Consider `OC(c1ccccc1)C(NCc1ccccc1)c1ccccc1` (stereo not given), for which the growth was 95.4%.

Regarding `O=C(N/N=C/c1ccc(OC(F)F)c(OC2CCCC2)c1)c1cnn2c1NC(c1ccccc1)C2` (stereo not given), the growth is 84%.

Regarding `O=C(/C=C/c1cccs1)Nc1ncc(Cc2ccc(Cl)c(Cl)c2)s1`, the growth was 58.2%.

For the compound `CC(=O)Nc1ccc(S(=O)(=O)N2C(=O)CCC2C(=O)Nc2ccc(Br)cc2)cc1` (stereo not given), the growth was 20.6%.

As to `CSc1ccc(N(C)c2nc(C)nc3c2CCC3)cc1`, the growth was 46.8%.

For `CSc1nn2c(-c3ccc4ccccc4c3)ccnc2c1C#N`, the growth is 41.3%.

In the case of `CCCCC(CC)COC(C)=O` (stereo not given), the growth is 106%.

With `COc1ccccc1C(=O)Nc1cccc(NC(=O)c2ccoc2C)c1`, the growth is 14%.

As to `Cc1cnc(Nc2ccc(N3CCN(C)CC3)cc2)nc1Nc1ccc(Cl)c(NS(=O)(=O)C(C)(C)C)c1`, the growth is 14.9%.

With `[N-]=[N+]=Nc1ncc(-c2ccc(C(F)(F)F)cc2)c(NC2CCCCCC2)n1`, the growth is 28.9% [100 µM].

For `COc1cc2c(cc1OC)CC[N+](CCC[N+](C)(C)C)=C2`, the growth was 103%.

For the compound `O=C(/C=C/c1ccc(C(F)(F)F)cc1)c1ccc(Nc2nc(NCCO)nc(N3CCOCC3)n2)cc1`, the growth is 20.4%.

With `CCN(CC)CCCC(C)Nc1ccnc(/C=C/c2ccc(Cl)cc2)c1` (stereo not given), the growth is -84.5% (active).

In the case of `COc1ccc(/C(C)=N/NC(=O)c2ccc(S(C)(=O)=O)cc2)cc1OC`, the growth is 95.7%.

With `C=C1CC2(OC1=O)C(=O)N(C)c1ccc(I)cc12` (stereo not given), the growth was -79.2% (active).

For the compound `CC(=O)c1sc(-c2ccc(F)cc2)cc1O`, the growth is 111%.

As for `O=C(NCCc1nccs1)c1cnc2c(S)cccc2c1`, the growth is 16.5%.

Regarding `Nc1cc(-c2nc3sccn3c2-c2ccnc(NCCCNS(=O)(=O)c3ccc(F)cc3)n2)ccc1F`, the growth was 41.7%.

As for `COc1ccc(-c2nc(N/N=C/c3cccc(O)c3)nc(N3CCOCC3)c2C#N)cc1`, the growth was 87.1%.

As for `CCN1CCN(CCCN(C[C@H]2Cc3ccccc3CN2)[C@H]2CCCc3cccnc32)CC1`, the growth was 87.1%.

Regarding `CCCC(=O)c1cccs1`, the growth was 96.9%.
